Laboratory results taken from PubChem BioAssay (Tox21).
Several values for one entry are separate records, joined by “and”; a condition that tells them apart may be missing. Identical values can stand only once. Records with an inconclusive call do not appear. Some compounds were tested as several samples or in several runs, with calls that do not always agree. Activity calls are given as the source filed them. Calls come from the whole dose curve; as a rule, active = well fitted curve in the direction sought with a large enough effect in the repeat runs; inconclusive = weak or mixed curves; inactive = no such curve, though single readings can be large; an effect the other way counts as inactive or inconclusive.

Tests used:
[1] = A CellTox Green Cytotoxicity Assay to monitor cytotoxicity in HepG2 cells - 16 hour (AID 1224876); conditions: CellTox Green fluorescence; series mostly up to 76.8 µM; note: nearly all actives have a fitted effect of over 45% in size; note: potency is the fitted concentration of half-maximal effect
How it was run: (§1)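 Read-out is fluorescence of a cyanine dye excluded from live cells that stains DNA of dead HepG2 cells, with signal proportional to cytotoxicity. Plates were read at 0, 8, 16, 24, 32 and 40 h after compound addition.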

[2] = qHTS RealTime-Glo MT Cell Viability Assay in HepG2 cells - 32 hour (AID 1224877); conditions: RealTime-Glo luminescence; series mostly up to 76.8 µM; note: nearly all actives have a fitted effect of over 55% in size
How it was run: (§2)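 Luminescence read-out: viable HepG2 cells reduce a prosubstrate to a NanoLuc substrate, giving a signal proportional to live cell number. Reads taken at 0, 8, 16, 24, 32 and 40 h of compound exposure at 37 C.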

[3] = A CellTox Green Cytotoxicity Assay to monitor cytotoxicity in HepG2 cells - 24 hour (AID 1224878); conditions: CellTox Green fluorescence; series mostly up to 76.8 µM; note: nearly all actives have a fitted effect of over 45% in size; note: potency is the fitted concentration of half-maximal effect
How it was run: as §1

[4] = A CellTox Green Cytotoxicity Assay to monitor cytotoxicity in HepG2 cells - 40 hour (AID 1224879); conditions: CellTox Green fluorescence; series mostly up to 76.8 µM; note: nearly all actives have a fitted effect of over 40% in size; note: potency is the fitted concentration of half-maximal effect
How it was run: as §1

[5] = qHTS RealTime-Glo MT Cell Viability Assay in HEK293 cells - 0 hour (AID 1224880); conditions: RealTime-Glo luminescence; series mostly up to 76.8 µM; note: top concentration of the series differs between compounds; nearly all actives have a fitted effect of over 45% in size
How it was run: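 Cells were seeded together with NanoLuc luciferase and a prosubstrate that viable cells reduce to a luciferase substrate. After a 5 h incubation at 37 C/5% CO2, compounds were added and luminescence was measured repeatedly during 40 h of treatment.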

[6] = A CellTox Green Cytotoxicity Assay to monitor cytotoxicity in HEK293 cells - 32 hour (AID 1224881); conditions: CellTox Green fluorescence; series mostly up to 76.8 µM; note: nearly all actives have a fitted effect of over 40% in size; note: potency is the fitted concentration of half-maximal effect
How it was run: (§3)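 Nonlytic real-time cytotoxicity: HEK293 + CellTox Green reagent plated, 5 h preincubation, pintool compound addition (23 nL in DMSO), 37 C for 40 h, fluorescence measured at successive time points.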

[7] = A CellTox Green Cytotoxicity Assay to monitor cytotoxicity in HepG2 cells - 0 hour (AID 1224882); conditions: CellTox Green fluorescence; series mostly up to 76.8 µM; note: nearly all actives have a fitted effect of over 35% in size; note: potency is the fitted concentration of half-maximal effect
How it was run: as §1

[8] = A CellTox Green Cytotoxicity Assay to monitor cytotoxicity in HEK293 cells - 8 hour (AID 1224884); conditions: CellTox Green fluorescence; series mostly up to 76.8 µM; note: nearly all actives have a fitted effect of over 35% in size; note: potency is the fitted concentration of half-maximal effect
How it was run: as §3

[9] = qHTS RealTime-Glo MT Cell Viability Assay in HepG2 cells - 16 hour (AID 1224885); conditions: RealTime-Glo luminescence; series mostly up to 76.8 µM; note: nearly all actives have a fitted effect of over 50% in size
How it was run: as §2

[10] = A CellTox Green Cytotoxicity Assay to monitor cytotoxicity in HepG2 cells - 32 hour (AID 1224883); conditions: CellTox Green fluorescence; series mostly up to 76.8 µM; note: nearly all actives have a fitted effect of over 50% in size; note: potency is the fitted concentration of half-maximal effect
How it was run: as §1

Measured: Potency

OCCN(CCO)CCO
inactive: [1] | [2] | [3] | [4] | [5] | [6] | [7] | [8] | [9]

c1ccc2c(c1)Oc1ccccc1O2
30.5 µM (active) and inactive: [4]
inactive: [1] | [2] | [3] | [5] | [6] | [7] | [8] | [9]

NCC(O)c1ccc(O)cc1 (centres undefined)
inactive: [1] | [2] | [3] | [4] | [5] | [6] | [7] | [8] | [9]

c1ccc(OP(Oc2ccccc2)Oc2ccccc2)cc1
inactive: [1] | [2] | [3] | [4] | [5] | [6] | [7] | [8] | [9]

Nc1ccc(Cc2ccc(N)cc2)cc1
inactive: [1] | [2] | [4] | [5] | [6] | [7] | [10] | [8] | [9]

NCCc1ccc(O)cc1
inactive: [1] | [2] | [4] | [5] | [6] | [7] | [10] | [8] | [9]

CCCCCOC(=O)c1ccccc1C(=O)OCCCCC
inactive: [1] | [2] | [3] | [4] | [5] | [6] | [7] | [8] | [9]

O=S(=O)(c1ccc(O)cc1)c1ccc(O)cc1
inactive: [1] | [2] | [3] | [4] | [5] | [6] | [7] | [8] | [9]

Clc1ccccc1Cl
inactive and 54.9 µM (active): [4]
inactive: [1] | [2] | [5] | [6] | [7] | [10] | [8] | [9]

c1ccc(-c2ccccc2)cc1
49.4 µM (active) and inactive: [4]
inactive: [1] | [2] | [3] | [5] | [6] | [7] | [8] | [9]

CCCC1COC(Cn2cncn2)(c2ccc(Cl)cc2Cl)O1 (centres undefined)
49.9 µM (active) and inactive: [6]
inactive: [1] | [2] | [3] | [5] | [7] | [8] | [9]

CCN(CC)CCO
inactive: [1] | [2] | [3] | [4] | [5] | [6] | [7] | [8] | [9]

C=CCO
inactive and 38.9 µM (active): [6] | [7]
inactive: [2] | [5] | [9]
inactive and 24.5 µM (active): [1] | [3] | [4]
inactive and 27.5 µM (active): [8]

CCC[CH2][Sn]([Cl])([Cl])[Cl]
inactive: [1] | [2] | [3] | [4] | [5] | [6] | [7] | [8] | [9]

CC(Br)C(=O)O (centres undefined)
inactive: [1] | [2] | [3] | [4] | [5] | [6] | [7] | [8] | [9]

Nc1c(Cl)c(Cl)nc(C(=O)O)c1Cl
inactive: [1] | [2] | [3] | [4] | [5] | [6] | [7] | [8] | [9]

CN(N=O)c1ccccc1
inactive: [1] | [2] | [3] | [4] | [5] | [6] | [7] | [8] | [9]

CC(C)N1C(=O)c2ccccc2NS1(=O)=O
inactive: [1] | [2] | [3] | [4] | [5] | [6] | [7] | [8] | [9]

C#CC(C)(C)NC(=O)c1cc(Cl)cc(Cl)c1
inactive: [1] | [2] | [3] | [4] | [5] | [6] | [7] | [10] | [8] | [9]

[O-][Cl+2]([O-])O
inactive: [1] | [2] | [3] | [4] | [5] | [6] | [7] | [8] | [9]

CCNc1nc(NC(C)C)nc(SC)n1
inactive: [1] | [2] | [3] | [4] | [5] | [6] | [7] | [8] | [9]

CC(Oc1ccc(Cl)cc1Cl)C(=O)O (centres undefined)
inactive: [1] | [2] | [4] | [5] | [6] | [7] | [10] | [8] | [9]

C1CC2OC2CC1C1CO1 (centres undefined)
inactive: [1] | [2] | [3] | [4] | [5] | [6] | [7] | [8] | [9]

Nc1ccc(Oc2ccc(N)cc2)cc1
inactive: [1] | [2] | [3] | [4] | [5] | [6] | [7] | [10] | [8] | [9]

C=C(C)CCl
inactive: [1] | [2] | [4] | [5] | [6] | [7] | [8] | [9]

Cc1cc(-c2cc(C)c(N)c(C)c2)cc(C)c1N
inactive: [1] | [2] | [4] | [5] | [6] | [7] | [10] | [8] | [9]

CCCN(CCC)N=O
inactive: [1] | [2] | [4] | [5] | [6] | [7] | [10] | [8] | [9]

CN(C)CCO
inactive: [1] | [2] | [4] | [5] | [6] | [7] | [8] | [9]

CCCN(CCC)c1c([N+](=O)[O-])cc(C(F)(F)F)cc1[N+](=O)[O-]
inactive: [1] | [2] | [4] | [5] | [7] | [10] | [9]
1.55 µM (active) and inactive: [6]
1.23 µM (active) and inactive: [8]

CN(C)N=O
inactive: [1] | [2] | [4] | [5] | [6] | [7] | [8] | [9]

CC1OC(C)OC(C)O1 (centres undefined)
inactive: [1] | [2] | [4] | [5] | [6] | [7] | [10] | [8] | [9]

CC(C)(C)OOC(=O)c1ccccc1
inactive: [1] | [2] | [4] | [5] | [6] | [7] | [10] | [8] | [9]

O=C(NC(=O)c1c(F)cccc1F)Nc1cc(Cl)c(OC(F)(F)C(F)C(F)(F)F)cc1Cl (centres undefined)
inactive: [1] | [2] | [4] | [5] | [6] | [7] | [10] | [8] | [9]

O=Cc1cccc(Oc2ccccc2)c1
inactive: [1] | [2] | [4] | [5] | [6] | [7] | [10] | [8] | [9]

CCOC(=O)c1ccccc1C(=O)OCC
inactive: [1] | [2] | [4] | [5] | [6] | [7] | [10] | [8] | [9]

O=[N+]([O-])c1ccccc1
inactive: [1] | [2] | [4] | [5] | [6] | [7] | [10] | [8] | [9]

CCC[N+](=O)[O-]
24.1 µM (active) and inactive: [4]
21.5 µM (active) and inactive: [10]
inactive: [1] | [2] | [5] | [6] | [7] | [8] | [9]

Nc1ccccc1C(=O)O
inactive: [1] | [2] | [4] | [5] | [6] | [7] | [10] | [8] | [9]

Cc1ccc(N)cc1Cl
inactive: [1] | [2] | [4] | [5] | [6] | [7] | [8] | [9]

CCCCN(CCCC)SN(C)C(=O)Oc1cccc2c1OC(C)(C)C2
inactive: [1] | [2] | [4] | [5] | [6] | [7] | [10] | [8] | [9]

CC(C)OC(=O)Nc1cccc(Cl)c1
inactive: [1] | [2] | [4] | [5] | [6] | [7] | [8] | [9]

CCNc1nc(NC(C)(C)C)nc(SC)n1
inactive: [1] | [2] | [4] | [5] | [6] | [7] | [8] | [9]

CC(C)(C)C(O)(CCc1ccc(Cl)cc1)Cn1cncn1 (centres undefined)
inactive: [1] | [2] | [5] | [6] | [7] | [8] | [9]

CCN(CC)c1ccccc1
inactive: [1] | [2] | [4] | [5] | [6] | [7] | [10] | [8] | [9]

CC(C)(C)OOC(C)(C)C
inactive: [1] | [2] | [4] | [5] | [6] | [7] | [10] | [8] | [9]

Cc1ccccc1O
inactive: [1] | [2] | [4] | [5] | [6] | [7] | [8] | [9]

O=c1ccc(=O)[nH][nH]1
inactive: [1] | [2] | [5] | [6] | [7] | [8] | [9]
inactive and 130 nM (active): [4] | [10]

O=NN1CCCC1
inactive: [2] | [5] | [6] | [7] | [9]
inactive and 21.9 µM (active): [8]
57.5 µM (active) and inactive: [4]

CC(C)OC(=O)Nc1ccccc1
inactive: [1] | [2] | [4] | [5] | [6] | [7] | [8] | [9]

Cc1cccc([N+](=O)[O-])c1
inactive: [1] | [2] | [4] | [5] | [6] | [7] | [8] | [9]

OC(O)C(Cl)(Cl)Cl
inactive: [1] | [2] | [4] | [5] | [6] | [7] | [10] | [8] | [9]

O=S(=O)(c1ccc(Cl)cc1)c1cc(Cl)c(Cl)cc1Cl
inactive: [1] | [2] | [4] | [5] | [6] | [7] | [10] | [8] | [9]

Clc1cccc(Cl)c1Cl
inactive: [1] | [2] | [4] | [5] | [6] | [7] | [10] | [8] | [9]

CCCCCCCCCCCC#N
inactive and 50.7 µM (active): [4]
inactive and 45.2 µM (active): [1] | [7] | [10] | [8]
inactive: [2] | [5] | [9]
inactive and 40.3 µM (active): [6]
